This passage reports double positive events and percent response (vesicle binding) results from PubChem BioAssay AID2810 (NMMLSC, 2010).

The structures appear in SMILES notation. About 65 (5%) of roughly 1,200 compounds were called active. The sample holds actives, similar compounds and a random draw of the others, so the mix is not that of the screen.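 Rule for the calls: active = at either tested dose, response and 90th-percentile vesicle-stain brightness of CD8 cells under set limits and under 9% cells vesicle-bound; inactive = the rest.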

The nature of this assay: modulators of CD8 T cell-vesicle binding, confirmation, cherry-picked primary hits, two concentrations (AID 2810).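 For all read-outs here: lower values mean blocking of vesicle binding.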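 For percent response (vesicle binding): ratio of mean FL2 vesicle stain of CD8+ cells to that row's control.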 The following applies: 2C CD8+ T cell-vesicle binding, flow cytometry; for double positive events: CD8+/vesicle+ events. For orientation: In flow cytometry, cells or beads pass a laser one at a time.
[1] abbreviates: at 15.4 µM, stronger effect = lower value.

On to `O=C(NCCO)/C(=C\c1ccc(Br)cc1)NC(=O)c1cccs1`, for which the double positive events (at 7.7 µM) was 6.9% and the double positive events under setting [1] worked out at 24.7%. Moreover, the percent response (vesicle binding) under setting [1] was 683% (inactive) and the percent response (vesicle binding) (response, at 7.7 µM) came to 70.4%.

`CCOc1ccc(CCNC(=O)c2cccc(-n3cnnn3)c2)cc1OCC` yielded a double positive events (at 7.7 µM) of 7.9% and a double positive events under setting [1] of 4.2%. The percent response (vesicle binding) is 39.3% (active) under setting [1] and 237% (response, at 7.7 µM).

Take `CN(C(=O)COC(=O)c1cccc(NS(=O)(=O)c2ccc(F)c(F)c2)c1)C1CCS(=O)(=O)C1` (stereo unspecified): the double positive events by setting is: (at 7.7 µM) 21.6%; under setting [1], 29.3%. Moreover, the percent response (vesicle binding) is, setting by setting: under setting [1], 264% (inactive); (response, at 7.7 µM) 393%.

For the compound `Nc1nnc(SCCOc2ccc(Br)cc2)s1`, the double positive events (at 7.7 µM) was determined as 34.9% and the double positive events under setting [1] came out at 15.9%. Also, the percent response (vesicle binding) was 217% (inactive) under setting [1] and 294% (response, at 7.7 µM).

`COc1ccc(OC)c(C(c2nnnn2CCC(C)C)N2CCN(C(=O)c3ccco3)CC2)c1` (stereo unspecified): the double positive events (at 7.7 µM) was 33.6% and the double positive events under setting [1] is 30.5%. Besides, the percent response (vesicle binding) is, setting by setting: under setting [1], 242% (inactive); (response, at 7.7 µM) 208%.

As for `CCCC(=O)N1CCc2cc(OC)c(OC)cc2C1COc1ccccc1OC` (stereo unspecified), the double positive events is, setting by setting: (at 7.7 µM) 21.6%; under setting [1], 13.8%. For the same compound, the percent response (vesicle binding) was 128% (inactive) under setting [1] and 276% (response, at 7.7 µM).

As for `CCCN1CCN(CCCNC(=O)c2cc3c(s2)-c2ccccc2OC3)CC1`, the double positive events is, setting by setting: (at 7.7 µM) 22.7%; under setting [1], 9.3%. Also, the percent response (vesicle binding) is, setting by setting: under setting [1], 171% (inactive); (response, at 7.7 µM) 229%.

For `COc1ccc(NC(=O)C2CCC(C(C)(C)C)CC2)cc1S(=O)(=O)N1CCCCC1` (stereo unspecified), the double positive events turned out to be 17.3% (at 7.7 µM) and 13.7% under setting [1]. The percent response (vesicle binding) under setting [1] was 203% (inactive) and the percent response (vesicle binding) (response, at 7.7 µM) is 135%.

On to `CCc1noc(C)c1C(=O)OC(C)C(=O)Nc1ccc2c(c1)OCO2` (stereo unspecified), for which the double positive events was 32.8% (at 7.7 µM) and 2.5% under setting [1]. Also, the percent response (vesicle binding) by setting is: under setting [1], 22% (active); (response, at 7.7 µM) 329%.

Turning to `O=C(CN1C(=O)C2CCCN2C(=O)c2ccccc21)Nc1ccccc1-n1cccc1` (stereo unspecified), the double positive events by setting is: (at 7.7 µM) 5.8%; under setting [1], 12.2%. Moreover, the percent response (vesicle binding) is, setting by setting: under setting [1], 354% (inactive); (response, at 7.7 µM) 425%.

Consider `COc1ccc(N(CC(=O)NCCC2=CCCCC2)S(=O)(=O)c2ccc(C)cc2)cc1OC`, for which the double positive events came out at 8.6% (at 7.7 µM) and 22.9% under setting [1]. The percent response (vesicle binding) under setting [1] is 140% (inactive) and the percent response (vesicle binding) (response, at 7.7 µM) came to 96.7%.

For `CCOc1ccccc1NC(=O)CN(c1ccc(C)cc1)S(=O)(=O)c1c(C)noc1C`, the double positive events is 30.1% (at 7.7 µM) and 16.7% under setting [1]. The percent response (vesicle binding) is, setting by setting: under setting [1], 129% (inactive); (response, at 7.7 µM) 502%.

For `CCOC(=O)C1(CC2CCCCO2)CCN(S(=O)(=O)c2ccc(C)s2)CC1` (stereo unspecified), the double positive events is, setting by setting: (at 7.7 µM) 17.8%; under setting [1], 18.7%. The percent response (vesicle binding) is 122% (inactive) under setting [1] and 196% (response, at 7.7 µM).

For the compound `CC1CCN(S(=O)(=O)c2csc(C(=O)Nc3ccccc3)c2)CC1`, the double positive events runs as follows: (at 7.7 µM) 33.2%; under setting [1], 23.8%. The percent response (vesicle binding) was 579% (inactive) under setting [1] and 415% (response, at 7.7 µM).

Regarding `CCc1c(C)nc(SCC(=O)Nc2nc(-c3ccc(OC)cc3)cs2)[nH]c1=O`, the double positive events (at 7.7 µM) stood at 33.4% and the double positive events under setting [1] is 10.4%. The percent response (vesicle binding) is, setting by setting: under setting [1], 192% (inactive); (response, at 7.7 µM) 289%.

On to `Cc1cc(F)ccc1S(=O)(=O)N1CCCOC1CNC(=O)C(=O)NC1CCCC1` (stereo unspecified), for which the double positive events runs as follows: (at 7.7 µM) 11.7%; under setting [1], 9.3%. The percent response (vesicle binding) under setting [1] was 255% (inactive) and the percent response (vesicle binding) (response, at 7.7 µM) was 451%.

As for `COc1ccc(C(=O)NNC(=O)CSc2nnnn2C)cc1`, the double positive events is, setting by setting: (at 7.7 µM) 13.8%; under setting [1], 1.8%. Besides, the percent response (vesicle binding) runs as follows: under setting [1], 19.1% (active); (response, at 7.7 µM) 160%.

Turning to `O=C(c1ccco1)N1CCN(c2ncccn2)CC1`, the double positive events (at 7.7 µM) is 27.2% and the double positive events under setting [1] stood at 11.7%. Moreover, the percent response (vesicle binding) was 199% (inactive) under setting [1] and 331% (response, at 7.7 µM).

Turning to `Cc1ccc(S(=O)(=O)N2CCN(CCOc3c(Cl)cccc3Cl)CC2)cc1C`, the double positive events came to 28.4% (at 7.7 µM) and 18.9% under setting [1]. Also, the percent response (vesicle binding) reads like this: under setting [1], 334% (inactive); (response, at 7.7 µM) 140%.

As to `COCCCN1CCc2[nH]c(=S)[nH]c(=O)c2C1`, the double positive events turned out to be 27.3% (at 7.7 µM) and 2% under setting [1]. Also, the percent response (vesicle binding) under setting [1] is 16.7% (active) and the percent response (vesicle binding) (response, at 7.7 µM) amounted to 272%.

`CCOC(=O)C1(Cc2cccc(OC)c2)CCN(Cc2ccc3c(c2)OCCO3)CC1`: the double positive events (at 7.7 µM) is 13% and the double positive events under setting [1] worked out at 17.1%. Further, the percent response (vesicle binding) runs as follows: under setting [1], 114% (inactive); (response, at 7.7 µM) 148%.

On to `CC1(C)Cc2c(C#N)c(NC3CCCCC3)nc(-c3ccco3)c2CO1`, for which the double positive events turned out to be 5.9% (at 7.7 µM) and 2.8% under setting [1]. Further, the percent response (vesicle binding) under setting [1] is 33.8% (active) and the percent response (vesicle binding) (response, at 7.7 µM) turned out to be 107%.

Consider `O=C(N/N=C/c1c(O)n(Cc2ccco2)c(=O)[nH]c1=O)c1ccccc1`, for which the double positive events reads like this: (at 7.7 µM) 36.4%; under setting [1], 21.6%. In addition, the percent response (vesicle binding) under setting [1] was 275% (inactive) and the percent response (vesicle binding) (response, at 7.7 µM) worked out at 418%.

Consider `CC(=O)c1ccc(Nc2cc(C)nc3nc(C)nn23)cc1`, for which the double positive events by setting is: (at 7.7 µM) 10.4%; under setting [1], 19.9%. The percent response (vesicle binding) by setting is: under setting [1], 90.9% (inactive); (response, at 7.7 µM) 189%.

In the case of `Cc1ccc(S(=O)(=O)c2c(N)n(NC(=O)c3ccccc3C)c3nc4ccccc4nc23)cc1`, the double positive events is, setting by setting: (at 7.7 µM) 22.8%; under setting [1], 1.1%. For the same compound, the percent response (vesicle binding) by setting is: under setting [1], 26.2% (active); (response, at 7.7 µM) 248%.

With `O=C(CN1C(=O)COc2ccc(S(=O)(=O)N3CCCC3)cc21)NC1CC1`, the double positive events by setting is: (at 7.7 µM) 21.1%; under setting [1], 16.7%. The percent response (vesicle binding) was 459% (inactive) under setting [1] and 268% (response, at 7.7 µM).

With `O=C(NCCC1=CCCCC1)C(=O)NCC(c1ccco1)N1CCN(c2ccccc2F)CC1` (stereo unspecified), the double positive events is, setting by setting: (at 7.7 µM) 36.4%; under setting [1], 10.7%. Moreover, the percent response (vesicle binding) by setting is: under setting [1], 201% (inactive); (response, at 7.7 µM) 264%.

On to `Cc1nnc(NC(=O)c2ccc(S(=O)(=O)N(C)c3ccccc3)cc2)s1`, for which the double positive events worked out at 9.6% (at 7.7 µM) and 37.9% under setting [1]. Besides, the percent response (vesicle binding) by setting is: under setting [1], 156% (inactive); (response, at 7.7 µM) 134%.

For `COc1ccc(Br)cc1CN(C)C(=O)c1ccc2c(c1)NC(=O)C(C)S2` (stereo unspecified), the double positive events is, setting by setting: (at 7.7 µM) 38.9%; under setting [1], 17.5%. In addition, the percent response (vesicle binding) is 221% (inactive) under setting [1] and 368% (response, at 7.7 µM).

Take `CC1CC(C)(C)NC(=S)N1CC(=O)NCc1ccccc1Cl` (stereo unspecified): the double positive events runs as follows: (at 7.7 µM) 8.8%; under setting [1], 18.9%. Also, the percent response (vesicle binding) by setting is: under setting [1], 506% (inactive); (response, at 7.7 µM) 79.3%.

`Cc1cccc(NC(=O)C2CCN(S(=O)(=O)c3c(C)[nH]c(=O)[nH]c3=O)CC2)c1` returned a double positive events (at 7.7 µM) of 9.4% and a double positive events under setting [1] of 12.6%. For the same compound, the percent response (vesicle binding) reads like this: under setting [1], 434% (inactive); (response, at 7.7 µM) 330%.

The compound `Cc1ccccc1CS(=O)(=O)CCC(=O)N1CCN(c2ccc(N3CCOCC3)nn2)CC1` displayed a double positive events (at 7.7 µM) of 9% and a double positive events under setting [1] of 3.1%. The percent response (vesicle binding) runs as follows: under setting [1], 18.4% (active); (response, at 7.7 µM) 160%.

`COc1ccc([C@H]2CC(=O)C=C(c3cc(F)ccc3OC)C2)cc1`: the double positive events is, setting by setting: (at 7.7 µM) 19.1%; under setting [1], 16.3%. Moreover, the percent response (vesicle binding) runs as follows: under setting [1], 198% (inactive); (response, at 7.7 µM) 138%.

The compound `COc1ccc(C2=Nc3cc(C)ccc3OC2)cc1` registered a double positive events (at 7.7 µM) of 12.1% and a double positive events under setting [1] of 2%. For the same compound, the percent response (vesicle binding) under setting [1] is 53.5% (active) and the percent response (vesicle binding) (response, at 7.7 µM) is 546%.
